Assay outcomes deposited in PubChem by National Center for Advancing Translational Sciences (NCATS).
IL1B secr inh – inhibitors of inflammasome signaling (IL-1 beta secretion) | AID 743279 | 4.7% of 360,000 active | activity change, % at 57.5 µM | THP-1 LPS/ATP IL-1B secretion, AlphaLISA, 16 h; active compounds read low; in the data active means activity change below about -50%; inconclusive means mostly about -30% to -49%
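Secreted IL-1B measured by AlphaLISA bead assay after 16 h compound exposure of THP-1 cells; compounds (final up to 57.5 uM) added 1 h before LPS (250 ng/mL) and ATP (1.25 mM) stimulation; lower signal means less secretion.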
TDP1 cell CPT – growth inhibition of DT40 Tdp1-/-;hTDP1 cells with camptothecin (screen for TDP1 inhibitors). Potency, µM (series often up to 46.2 µM), inactives show top-dose activity change, negative = growth inhibition, most hits filed as inhibitors. 12% of 420,000 active. chicken DT40 Tdp1-/-;hTDP1 cells + 20 nM CPT, ATP luminescence, 48 h; further: potency means the concentration at half of the fitted maximal effect; nearly all actives have a fitted effect of over 55% in size
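Cell growth measured by CellTiter-Glo luminescence after a minimum 48 h, 37 C compound exposure with 20 nM CPT in Tdp1-knockout DT40 cells stably expressing hTDP1, seeded 400/well; qHTS titration format.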
TDP1 cell noCPT – qHTS for Inhibitors of human tyrosyl-DNA phosphodiesterase 1 (TDP1): qHTS in cells in absence of CPT; DT40 Tdp1-/- hTDP1 cells, no CPT, ATP luminescence, 48 h; Potency, µM (titrated, usually from 46.2 µM), for the others: at the highest dose activity change, negative = growth inhibition, most hits filed as inhibitors; 15% of 420,000 active; AID 686978, 2013; further: potency means the concentration at half of the fitted maximal effect; nearly all actives have a fitted effect of over 55% in size
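Stably hTDP1-transfected Tdp1-null chicken DT40 cells were treated with library compounds minus camptothecin and grown for at least 48 hr at 37 °C, after which cellular ATP was quantified by luminescence.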
HT1080NT lethal – kills 2HG-producing HT-1080-NT fibrosarcoma cells; HT-1080-NT fibrosarcoma viability, CellTiter-Glo ATP luminescence, 48 h; Potency, µM (top dose mostly 46.1 µM), for inactives: at the highest dose activity, negative = less viability, hits mostly cytotoxic; 1.6% of 360,000 active;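 further: NT is the 2HG producing partner of a matched IDH1 knockdown line; potency means the concentration at half of the fitted maximal effect; 0% = DMSO-treated cells and -100% = media-only wells without cells; nearly all actives have a fitted effect of over 55% in size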
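Luminescent CellTiter-Glo readout after 48 hours of compound exposure at 37 degrees C defined viability of HT-1080-NT cells. Activity was normalized to DMSO wells and cell-free media wells; concentration-response curves were fitted and assigned curve classes.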
HT1080 IDH1KD tx – toxicity to HT-1080 IDH1 knockdown cells (counter line); Potency, µM (doses to about 46.1 µM), inactives show at the highest dose activity, negative = toxicity, hits mostly cytotoxic; HT-1080 IDH1 knockdown viability, ATP luminescence, 48 h; 2% of 360,000 active;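 further: potency means the concentration at half of the fitted maximal effect; 0% = DMSO wells and -100% = cell-free medium wells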
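CellTiter-Glo luminescence after 48 h compound exposure at 37 degrees C of IDH1-knockdown HT-1080 cells in 5% FBS RPMI. %Activity scaled between DMSO wells and cell-free media wells, with curves fitted and assigned curve classes.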
The depositor's hits bear a star; ? = inconclusive; . = no result shown; ! = repeats disagree; [ ] = another dose, or the depositor's remark. The list is not random: actives were taken first. Their share in the collection is about 19%. Unless noted, the call rests on the fitted dose curve; in most records, active means well fitted curve in the direction sought with a large enough effect; inconclusive means small, poorly fitted or top-dose-only effect, or another doubt; inactive means no such curve, though single readings can be large; an effect the other way counts as inactive or inconclusive. Unless noted, on the % scale 0 is the no-effect control and ±100 the full control effect.

SMILES	IL1B secr inh	TDP1 cell CPT	TDP1 cell noCPT	HT1080NT lethal	HT1080 IDH1KD tx
COc1cccc(NC(=O)c2sc3nc(C)c(C(=O)Nc4ccc(C)cc4C)c(-c4ccc(Br)cc4)c3c2N)c1	.	?	-29.5%	.	.
O=C(CCCc1nc(-c2ccc(Cl)cc2)no1)NCc1ccco1	.	7.31µM*	11.6µM*	.	.
COc1ccc(CNC(=O)C[C@H]2C(=O)N(Cc3ccccc3)C[C@@H]2Cc2ccccc2)cc1	-15.5	?	18.4µM*	-14.2%	-11.1%
CC1(C)OC(=O)C=C[C@@]2(C)C1C[C@@H](O)[C@]1(C)C2CC[C@@]2(C)C(c3ccoc3)OC(=O)[C@H]3O[C@]321 (some centres undefined)	.	-21.9%[9.04 µM]	?	.	.
Cc1ccc(CNC(=O)CSCc2ccccc2)cc1	4.4	3.7%	-3.6%	2.8%	7.3%
CN(C)CCNC(=O)C1CCN(Cc2cc3ccccc3n2Cc2ccccc2)CC1	.	20.6µM*	16.4µM*	.	.
CNC(=O)c1ccsc1NC(=O)C1CCCN1S(=O)(=O)c1cccs1 (centres undefined)	9.8	13.0%	-14.6%	3.7%	2.3%
COc1ccc(N(C(=O)C2CCCCC2)S(=O)(=O)c2cccc3cccnc23)cc1	-51.9*	15.2%	-24.2%	-8.8%	-12.6%
Cc1ccc(CSCC(=O)N/N=C/c2cccc(OC3CSC3)c2)cc1	7.3	-24.0%	?	-9.5%	13.2%
CCOC(=O)C1CCN(C(=O)c2cccc(S(=O)(=O)N3CCc4ccccc43)c2)CC1	30.0	?	?	3.6%	0.0%
COc1ccc2c(c1)C(C)=CC(C)(C)N2S(=O)(=O)c1ccc(C)cc1	69.5	5.8µM*	5.17µM*	0.92µM*	0.92µM*
COc1ccc(-n2c(SCC(=O)Nc3cccc(C(=O)O)c3)nnc2-c2ccco2)cc1	12.4	-7.2%	-0.2%	16.0%	14.6%
CC(=O)c1c(C)[nH]c(C(=O)OCC(=O)c2c(N)n(CC(C)C)c(=O)n(C)c2=O)c1C	22.9	?	23.1µM*	4.9%	7.6%
Cn1c(-c2ccc3c(c2)OCO3)cnc1NCc1ccc(Cl)cc1	0.0	?	18.4µM*	-4.7%	-0.1%
CN(C)c1ccc(CNC(=O)c2cc3ccccn3n2)cc1	.	-11.2%	-10.6%	.	.
COc1ccc(C(=O)COC(=O)c2cc(S(=O)(=O)NCc3ccccc3)ccc2O)cc1	21.9	?	?	4.8%	13.6%
COc1ccc(OC)c(-c2cc(C(=O)N3CCN(c4ncccn4)CC3)c3ccccc3n2)c1	-10.1	16.4µM*	18.4µM*	-10.8%	-1.1%
Cc1ccc(-c2nn(-c3ccccc3)cc2C=C2C(=O)CC(C)(C)CC2=O)cc1	-29.5	14.6µM*	?	-28.5%	?
COc1cc2oc(=O)cc(-c3ccc(-c4ccc(OC(F)(F)F)cc4)cc3)c2c(OC)c1OC	62.6	16.4µM*	11.6µM*	15.6%	12.4%
